In experiment [1] the target is Pyruvate kinase PKM (Homo sapiens) (UniProt P14618). The experiment can be described thus: qHTS Assay for Activators of Human Muscle Pyruvate Kinase (AID 954; active means well fitted curve in the direction sought with a large enough effect, not every such curve was filed as active). The procedure, abridged:
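A coupled luminescent readout tracked ATP made from ADP by purified PKM2. Final conditions included 0.1 nM enzyme, PEP and ADP at 0.5 and 0.1 mM, pH 7.2 imidazole buffer with BSA, and a one-hour room-temperature reaction.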

Experiment [2] in a line: MultiTox-Fluor Cytotoxicity Assay - LYMP1-001 - Live Cells (AID 947).
The nature of experiment [3]: Cell Viability - LYMP1-002 - Assay at 16 hr (AID 948). In outline: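 In this qHTS, lymphoblastoid LYMP1-002 cells (human) receive compounds for 16 hr at 37 C. Viability is taken from CellTiter-Glo ATP luminescence, and AC50 derives from standard Hill fits.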
Experiment [4] in a line: MultiTox-Fluor Cytotoxicity Assay - LYMP1-002 - Live Cells (AID 955).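 Further: cells exposed to compound for 16 hours.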 In outline: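 After 16 h compound exposure at 37 C, live LYMP1-002 lymphoblastoid cells (2500/well) were quantified by cleavage of cell-permeant GF-AFC substrate, read at 405/510 nm after 60 min. Concentration-response fitted with Hill equation for AC50.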
The nature of experiment [5]: MultiTox-Fluor Cytotoxicity Assay - LYMP1-002 - Dead Cells (AID 960). Further: nearly all actives have a fitted effect of over 60% in size. The procedure, abridged: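 Dead-cell fluorescence (Ex/Em 485/520) after 16 h compound exposure at 37 C of LYMP1-002 lymphoblastoid cells in complete medium; AC50 by Hill equation, with data scaled between DMSO and 15 uM tetraoctylammonium bromide.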
Experiment [6] can be described thus: MultiTox-Fluor Cytotoxicity Assay - LYMP1-003 - Dead Cells (AID 961). Further: nearly all actives have a fitted effect of over 70% in size. The procedure, abridged:
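Human lymphoblastoid LYMP1-003 cells (2500/well) were treated with compounds for 16 hr at 37 C in complete medium. Dead-cell protease release was read by bis-AAF-R110 fluorescence (Ex/Em 485/520). AC50 came from Hill fits, normalized to DMSO and 15 uM tetraoctylammonium bromide.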

The nature of experiment [7]: MultiTox-Fluor Cytotoxicity Assay - LYMP1-003 - Live Cells (AID 962).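 Further: cells exposed to compound for 16 hours at 37 °C; cytotoxic hits lower the live-cell protease signal.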 The procedure, abridged:
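Live-cell protease activity (GF-AFC substrate, 405/510 nm, 60 min at room temperature) after 16 h, 37 C compound exposure of human lymphoblastoid LYMP1-003 cells; concentration-response fitted to the Hill equation for AC50.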

Experiment [8] can be described thus: Cell Viability - LYMP1-003 - Assay at 24 hr (AID 963). In outline:
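Concentration-response qHTS: ATP loss measured by CellTiter-Glo luminescence after 24 h compound exposure at 37 C. Cells were LYMP1-003 human lymphoblastoid, 2500 per well. AC50 derived via standard Hill equation modeling.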

Experiment [9] is described as follows: Cell Viability - LYMP1-003 - Assay at 40 hr (AID 964). Further: series mostly up to about 92 µM; nearly all actives have a fitted effect of over 60% in size. The procedure, abridged: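 Viability is taken as cellular ATP, read by CellTiter-Glo luminescence after 40 h of compound exposure at 37 C. Cells: human lymphoblastoid line LYMP1-003 at 2500/well; AC50 values derived by Hill-equation fitting of concentration-response data.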
Experiment [10] in a line: Cell Viability - LYMP2-003 (AID 965).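 Further: cells exposed to compounds for 24 h before reading; nearly all actives have a fitted effect of over 50% in size.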 Further: potency means the concentration at half of the fitted maximal effect. In outline: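 qHTS, human lymphoblastoid line, 2500 cells/well, complete medium. 24 h drug, 37 C. ATP-based luminescent readout; Hill-fit AC50.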
Experiment [11] is described as follows: Cell Viability - LYMP2-004 (AID 966). Further: nearly all actives have a fitted effect of over 65% in size. The procedure, abridged:
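AC50 values come from Hill modelling of concentration-dependent loss of intracellular ATP, measured by CellTiter-Glo luminescence. Human LYMP2-004 lymphoblastoid cells (2500/well) were exposed to compound for 24 h at 37 C.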

Experiment [12] in a line: Cell Viability - LYMP2-005 (AID 967). Further: series mostly up to about 92 µM. In outline:
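Luciferase-based ATP quantitation served as the viability measure in human lymphoblastoid LYMP2-005 cells exposed to test compounds for 24 h at 37 C in complete culture medium. Potency (AC50) was obtained by fitting concentration-response curves with the Hill equation.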

A short description of experiment [13]: Cell Viability - LYMP2-009 (AID 968). Further: nearly all actives have a fitted effect of over 55% in size. Further: potency means the concentration at half of the fitted maximal effect.
Experiment [14] can be described thus: Cell Viability - LYMP2-011 (AID 969). Further: nearly all actives have a fitted effect of over 60% in size. Further: potency means the concentration at half of the fitted maximal effect. In outline:
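Cytotoxicity qHTS with ATP content as read-out: lymphoblastoid cells (2500/well) exposed to compound for 24 h at 37 C, then luciferase luminescence measured. Concentration-response data fitted with the standard Hill equation to give AC50.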

A short description of experiment [15]: Cell Viability - LYMP2-013 (AID 970). Further: nearly all actives have a fitted effect of over 55% in size. Further: potency means the concentration at half of the fitted maximal effect. The procedure, abridged:
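qHTS cytotoxicity: ATP-dependent luminescence (CellTiter-Glo, 30 min room temperature) read after 24 h compound exposure at 37 C of 2500 LYMP2-013 lymphoblastoid cells per well. Concentration-response fitted with Hill equation to give AC50.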

A short description of experiment [16]: Cell Viability - LYMP2-015 (AID 971). Further: nearly all actives have a fitted effect of over 55% in size. Further: potency means the concentration at half of the fitted maximal effect. In outline: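 Cytotoxicity readout: decrease in intracellular ATP (CellTiter-Glo luminescence) in 2500 LYMP2-015 lymphoblastoid cells/well after 24 h compound exposure at 37 C. Concentration-response data fitted with the standard Hill equation to give AC50.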
Experiment [17] is described as follows: Cell Viability - LYMP2-017 (AID 972). Further: nearly all actives have a fitted effect of over 55% in size. Further: potency means the concentration at half of the fitted maximal effect. The procedure, abridged:
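CellTiter-Glo luminescence (cellular ATP, 30 min RT) measured cytotoxicity after 24 hr compound treatment at 37 C. Cells were a human lymphoblastoid line, LYMP2-017, plated at 2500/well and incubated 5 hr first; concentration-response fitted with Hill equation for AC50.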

Experiment [18] can be described thus: Cell Viability - LYMP2-019 (AID 973). Further: nearly all actives have a fitted effect of over 55% in size. Further: potency means the concentration at half of the fitted maximal effect. The procedure, abridged:
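AC50 values come from Hill-equation fits of luminescent intracellular ATP (CellTiter-Glo, 30 min, room temperature) following 24 h compound exposure at 37 C. Cells: LYMP2-019 lymphoblastoid line, 2500 per well, in complete culture medium.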

Experiment [19] has as its target Alpha-galactosidase (Coffea arabica) (UniProt Q42656). Kind of experiment: Counterscreen for Glucocerebrosidase Inhibitors: qHTS Assay for Coffee Bean alpha-Galactosidase at pH 4.5 (AID 957). Further: series mostly up to about 77 µM. The procedure, abridged:
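Fluorogenic qHTS at pH 4.5 (citrate buffer with Tween-20): 2 nM enzyme, 80 uM 4-MU-alpha-galactoside substrate, compound titrated 0.7 nM to 77 uM, 20 min room temperature. Glycine/NaOH stop; 4-MU read Ex 365/Em 440; Hill-equation AC50 against no-enzyme and enzyme controls.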
Background: A counterscreen serves to expose hits that act by an unwanted route or on another target.

Inconclusive results are not listed. Active and inactive are the calls of the source. Unless noted, the call rests on the fitted dose curve; in most records, active means well fitted curve in the direction sought with a large enough effect; inconclusive means small, poorly fitted or top-dose-only effect, or another doubt; inactive means no such curve, though single readings can be large; an effect the other way counts as inactive or inconclusive.

Chain of Pyruvate kinase PKM (Homo sapiens) (P14618 whole entry, looked up): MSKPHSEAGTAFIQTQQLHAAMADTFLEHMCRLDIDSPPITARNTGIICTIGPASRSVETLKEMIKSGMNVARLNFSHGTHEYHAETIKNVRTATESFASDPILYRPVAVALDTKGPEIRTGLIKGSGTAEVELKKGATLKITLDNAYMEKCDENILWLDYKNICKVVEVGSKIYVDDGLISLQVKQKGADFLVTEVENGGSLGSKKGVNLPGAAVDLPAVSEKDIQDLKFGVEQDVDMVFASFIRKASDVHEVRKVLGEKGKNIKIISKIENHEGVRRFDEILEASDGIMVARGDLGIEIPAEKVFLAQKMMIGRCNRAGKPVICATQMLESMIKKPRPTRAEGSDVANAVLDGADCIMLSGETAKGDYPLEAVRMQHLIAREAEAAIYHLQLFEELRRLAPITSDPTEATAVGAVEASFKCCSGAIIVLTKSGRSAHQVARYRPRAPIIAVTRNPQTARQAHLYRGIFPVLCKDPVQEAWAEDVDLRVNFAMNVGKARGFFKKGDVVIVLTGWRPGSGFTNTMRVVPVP
Chain of Alpha-galactosidase (Coffea arabica) (Q42656 whole entry, looked up): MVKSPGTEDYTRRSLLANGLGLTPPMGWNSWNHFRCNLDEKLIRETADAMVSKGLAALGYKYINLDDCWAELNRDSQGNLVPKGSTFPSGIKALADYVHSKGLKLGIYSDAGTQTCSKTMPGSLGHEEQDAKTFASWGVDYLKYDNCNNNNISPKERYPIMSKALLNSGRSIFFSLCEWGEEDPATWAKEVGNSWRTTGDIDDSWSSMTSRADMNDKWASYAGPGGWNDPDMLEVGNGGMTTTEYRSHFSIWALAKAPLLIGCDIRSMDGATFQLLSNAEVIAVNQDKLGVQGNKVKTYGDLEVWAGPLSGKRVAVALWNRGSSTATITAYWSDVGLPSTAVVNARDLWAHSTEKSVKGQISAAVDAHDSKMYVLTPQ

In the case of `N[C@@H]1C[C@H]1c1ccccc1`, in experiment [1], the compound was classed as inactive.
For `Oc1ccc(Cl)cc1Cc1ccccc1`, the result in experiment [2], in experiment [3] and in experiment [8] was inactive. For the same compound, the Potency entry in experiment [4], in [5], in experiment [6], in [7], in experiment [9] and in [10] was “inactive” in each case. In addition, the Potency entry in experiment [11], in [12], in [13], in [14], in experiment [15] and in experiment [16] was “inactive” each time. Also, the Potency entry in experiment [17] and in experiment [18] was “inactive” in each case.
In the case of `OCCOc1ccccc1`, the compound was called inactive in experiment [2], in experiment [3] and in experiment [8]. For the same compound, the Potency entry in experiment [4], in experiment [5], in experiment [6], in experiment [7], in experiment [9] and in experiment [10] was “inactive” throughout. Also, the Potency result in experiment [11], in experiment [13], in [14], in [15], in experiment [16] and in experiment [17] was “inactive” in each case. Besides, the Potency result in [18] is “inactive”.
Consider `N[C@@H](Cc1ccc(N(CCCl)CCCl)cc1)C(=O)O`, for which the compound was classed as inactive in experiment [2], in [3] and in experiment [8]. For the same compound, the Potency entry in experiment [4], in experiment [5], in experiment [6], in [7] and in [9] was “inactive” each time. In addition, the Potency in experiment [10] is 31.6 µM (active); in [13] it was 39.8 µM (active); in [14], 39.8 µM (active); in experiment [15], 39.8 µM (active); in experiment [16], 31.6 µM (active); in experiment [17] it was 39.8 µM (active). The Potency in experiment [18] is 39.8 µM (active).
For the compound `Fc1ccc(C(OCCN2CCN(CCCc3ccccc3)CC2)c2ccc(F)cc2)cc1`, the compound was called inactive in experiment [1] and in experiment [19].
As for `Nc1ccncc1`, the result in [1] and in experiment [19] was inactive.
As for `NCC1(CC(=O)O)CCCCC1`, the compound was called inactive in [1] and in [19].
`NN=C(N)N`: the compound was classed as inactive in experiment [1].
`O=c1[nH]c2ccccc2n1CCCN1CCC(n2c(=O)[nH]c3cc(Cl)ccc32)CC1`: the call in [1] and in experiment [19] was inactive.
